Results published in PubChem BioAssay.
Inconclusive results are not listed. The source made the active and inactive calls. Cut-off read from the data, not from the text of the source, unless noted: active = inhibition above about 80%; inactive = the rest.

Columns and labels:
[1] = viability loss in pontine glioma line – cell-based, SU-DIPG-XVII, MIPE5.0, CellTiter-Glo, qHTS, dose response (AID 1347060; cut-off not given, nearly all actives have AC50 up to about 26 µM;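 for AC50: cells exposed to compound for 48 hours before viability readout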); conditions: CellTiter-Glo ATP luminescence
[2] = viability loss in pontine glioma line – cell-based, SU-DIPG-XIII, MIPE5.0, CellTiter-Glo, qHTS, dose response (AID 1347064; cut-off not given, nearly all actives have AC50 up to about 23 µM;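 for AC50: cells exposed to compound for 48 hours before the viability read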); conditions: CellTiter-Glo ATP luminescence
[3] = viability loss in pontine glioma line – cell-based, SU-DIPG-XXV, MIPE5.0, CellTiter-Glo, qHTS, dose response (AID 1347065; cut-off not given, nearly all actives have AC50 up to about 26 µM;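 note: cells exposed to compound for 48 hours before ATP readout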); conditions: CellTiter-Glo ATP luminescence
[4] = JHH-DIPG-1 glioma cell viability, MIPE5.0 library, CellTiter-Glo luminescence, qHTS (AID 1347067; cut-off not given, nearly all actives have AC50 up to about 26 µM;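 note: cells exposed to compound for 48 hours before readout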); conditions: JHH-DIPG-1 glioma viability, CellTiter-Glo ATP luminescence
[5] = growth inhibition of DIPG cells – cell-based, MIPE5.0 library, qHTS (AID 1347068; cut-off not given, nearly all actives have IC50 up to about 30 µM;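 for IC50: cells exposed to compound for 48 hours before viability readout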); conditions: SU-DIPG-XXV viability
[6] = viability loss with induced miR-34 in A549 – imaging, A549 dox-inducible miR-34, nuclei and caspase counts, primary screen (AID 1347080;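 active = compounds whose cell count with miR-34 switched on is under 0.7 times the count with it off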); conditions: A549 miR-34 inducible, Hoechst nuclei count, 48 h
[7] = MELAS cybrid and Rieske KO viability enhancers – cell-based, MELAS cybrids, Rieske KO mouse fibroblasts, CellTiter-Glo, primary screen (AID 1508586;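 active = mean z-score across replicates of 1.96 or higher in either the MELAS or the Rieske mutant cell line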;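 note: z relative to plate mean and SD of compound and empty wells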); conditions: low glucose
[8] = growth inhibition, single agent or in combination, cell-based, chromothripsis tumors, cisplatin or BGB combos (AID 1671449); conditions: LFS_MB_P medulloblastoma cells;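 note: cells exposed for 96 hours; 0% = vehicle DMSO and 100% = killing by high DMSO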
[9] = growth inhibition, single agent and combos, cell-based, chromothripsis tumors, cisplatin or BGB combos (AID 1671450); conditions: HDN33 neuroblastoma cells, stronger effect = higher value;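 note: cells exposed to compound for four days; 0% = vehicle DMSO and 100% = cell killing by high DMSO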
[10] = growth inhibition, single agents and combos, ICB984, cell-based, cisplatin or BGB combos, synergistic combos for chromothripsis tumors (AID 1671451; call rule not given here;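 note: cells exposed for 96 hours before readout; 0% = vehicle DMSO and 100% = killing by high DMSO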); conditions: ICB984 medulloblastoma cells, drug combinations, stronger effect = higher value
[11] = growth inhibition, single agents and combos, LFS_MB_1R, cell-based, cisplatin or BGB combos, synergistic combos for chromothripsis tumors (AID 1671452); conditions: LFS_MB_1R medulloblastoma cells, stronger effect = higher value;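 note: cells exposed for 96 hours before readout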
[12] = growth inhibition, single agents and combos, HTB85, cell-based, BGB or cisplatin IC20 combos, synergistic combos for chromothripsis tumors (AID 1671453); conditions: HTB85 osteosarcoma cells, drug combinations, stronger effect = higher value;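 note: cells exposed for 96 hours before readout; 0% = vehicle DMSO and 100% = high DMSO killing control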
[13] = growth inhibition, single agents and combos, CRL2098, cell-based, BGB or cisplatin IC20 combos, synergistic combos for chromothripsis tumors (AID 1671454); conditions: CRL2098 osteosarcoma cells, drug combinations, stronger effect = higher value;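 note: cells exposed for 96 h before readout; 0% = vehicle DMSO and 100% = killing by high DMSO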
[14] = growth inhibition, single agents and combos, HD-MB03, cell-based, BGB or cisplatin IC20 combos, synergistic combos for chromothripsis tumors (AID 1671455; in the data active = inhibition above about 83%;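 note: 0% = vehicle DMSO and 100% = high DMSO as cytotoxic control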); conditions: HD-MB03 medulloblastoma cells, stronger effect = higher value
[15] = growth inhibition, single agents and combos, UWB1.289, cell-based, BGB or cisplatin combos, synergistic combos for chromothripsis tumors (AID 1671456); conditions: UWB1.289 ovarian carcinoma cells, stronger effect = higher value;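 note: cells exposed to compound for four days; 0% = vehicle DMSO and 100% = killing by high DMSO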
[16] = growth inhibition, MDA-MB-436, cell-based, BGB or cisplatin combos, synergistic combos for chromothripsis tumors (AID 1671458; call rule not given here;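 note: cells exposed for 96 hours; 0% = vehicle DMSO and 100% = killing by high DMSO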); conditions: MDA-MB-436 breast carcinoma growth inhibition, drug combinations, stronger effect = higher value
[17] = BT084 cell growth, single and combined drugs, ICGC_MB145, cisplatin and BGB IC40 combos (AID 1671461); conditions: BT084 medulloblastoma cells, drug combinations, stronger effect = higher value;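 note: cells exposed to drugs for 96 hours; 0% = vehicle DMSO and 100% = high DMSO full killing control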
[18] = RCMB18 cell growth, single agent and combined, cisplatin and BGB IC40 combos (AID 1671462); conditions: RCMB18 medulloblastoma cells, stronger effect = higher value;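 note: cells exposed to compound for four days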
[19] = CRL1545 cell growth, single agent and combined, cisplatin and BGB IC20 combos (AID 1671464); conditions: CRL1545 osteosarcoma cells, stronger effect = higher value;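 note: cells exposed to compound for 96 hours before readout; 0% = vehicle DMSO and 100% = high DMSO killing control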
[20] = measured here: combination with BGB IC40, at 0.05 µM
[21] = measured here: with BGB IC20 combination, at 0.5 µM
[22] = measured here: with cisplatin IC20 combination, at 0.5 µM
[23] = measured here: combination with cisplatin, at 0.5 µM

## Cc1cc(O)cc2c1[C@]1(C)CC[C@H]3C(C)(C)CCC[C@]3(C)[C@H]1C2
[1]
  outcome: inactive
[2]
  outcome: inactive
[3]
  outcome: inactive
[4]
  outcome: inactive
[5]
  outcome: inactive

## c1ccc(Cn2c(-c3ccc(OCC(C4CCNCC4)n4c(-c5ccccc5)nc5ccccc54)cc3)nc3ccccc32)cc1 (stereo not given)
[1]
  AC50: 18.6 µM (active)
[2]
  AC50: 20.9 µM (active)
[3]
  AC50: 13.2 µM (active)
[4]
  AC50: 16.6 µM (active)
[5]
  IC50: 23.5 µM (active)
[6]; stronger effect = lower value, cell number ratio, induced over uninduced
  fold change: 1.11 (inactive)
[6]; measured here: relative caspase fold change +Dox/-Dox
  fold change: 0.359
[6]; measured here: total cells with miR-34 induction, stronger effect = lower value
  cell count: 5600
[6]; measured here: total cells without miR-34 induction
  cell count: 5040
[7]; MELAS cybrid survival, CellTiter-Glo 48 h, stronger effect = higher value
  z-score: -0.583 (inactive)
[7]; Rieske KO mouse fibroblast survival, CellTiter-Glo 72 h
  z-score: -1.33

## COc1ccc(C(=O)C2CCN(CC(=O)N(Cc3nc4c(c(=O)[nH]3)COCC4)CC3CC3)CC2)cc1
[1]
  outcome: inactive
[2]
  outcome: inactive
[3]
  outcome: inactive
[4]
  outcome: inactive
[5]
  outcome: inactive
[8]; at 0.5 µM, stronger effect = higher value
  inhibition: -26.8% (inactive)
[8]; measured here: combination with BGB IC20, at 0.005 µM
  inhibition: -22.7%
[8]; measured here: combination with BGB IC40, at 0.005 µM
  inhibition: -42.7%
[8]; [20]
  inhibition: -55.1%
[8]; measured here: combination with cisplatin, at 0.5 µM, stronger effect = higher value
  inhibition: -22.8%
[8]; measured here: combination with cisplatin, at 5 µM, stronger effect = higher value
  inhibition: -44.7%
[9]; BGB combo, at 5 µM
  inhibition: -14.7%
[9]; at 0.5 µM
  inhibition: 19.2% (inactive)
[9]; cisplatin combo, at 5 µM
  inhibition: 9.88%
[9]; [21]
  inhibition: 15.5%
[9]; [22]
  inhibition: 24.9%
[9]; single agent, at 5 µM
  inhibition: 15.7%
[10]; BGB IC20 combo, at 0.005 µM
  inhibition: -9.62%
[10]; BGB IC40 combo, at 0.005 µM
  inhibition: -29.7%
[10]; BGB IC40 combo, at 0.05 µM
  inhibition: -4.73%
[10]; at 0.5 µM
  inhibition: -22.8% (inactive)
[10]; cisplatin combo, at 0.05 µM
  inhibition: -10.1%
[10]; cisplatin combo, at 0.5 µM
  inhibition: -15%
[10]; cisplatin combo, at 5 µM
  inhibition: -26%
[10]; measured here: 5 uM single agent, at 5 µM
  inhibition: -16%
[11]; at 0.5 µM
  inhibition: -33% (inactive)
[11]; [20]
  inhibition: -55.7%
[11]; [23]
  inhibition: -42.4%
[11]; measured here: combination with cisplatin, at 5 µM
  inhibition: -67.1%
[12]; at 0.5 µM
  inhibition: 14.2% (inactive)
[12]; measured here: with BGB IC20, at 0.5 µM
  inhibition: 33.7%
[12]; measured here: with BGB IC20, at 5 µM
  inhibition: 10.5%
[12]; measured here: with cisplatin IC20, at 0.5 µM
  inhibition: -3.3%
[12]; measured here: with cisplatin IC20, at 5 µM
  inhibition: 4.94%
[12]; single agent, at 5 µM
  inhibition: 15.4%
[13]; at 0.5 µM
  inhibition: -25.5% (inactive)
[13]; measured here: combination with BGB at IC20, at 0.5 µM
  inhibition: -15.2%
[13]; measured here: combination with cisplatin at IC20, at 0.5 µM
  inhibition: -29.9%
[14]; at 0.5 µM
  inhibition: -6.43% (inactive)
[14]; measured here: combo with BGB at IC20, at 0.5 µM
  inhibition: -11.5%
[14]; measured here: combo with cisplatin at IC20, at 0.5 µM
  inhibition: -4.57%
[15]; at 0.5 µM
  inhibition: 0.15% (inactive)
[15]; measured here: inhibition with BGB combination, at 0.05 µM
  inhibition: -7.89%
[15]; measured here: inhibition with cisplatin combination, at 0.05 µM
  inhibition: -13.7%
[16]; at 0.5 µM
  inhibition: -12.3% (inactive)
[16]; measured here: BGB combination, at 0.5 µM
  inhibition: -9.1%
[16]; measured here: BGB combination, at 5 µM
  inhibition: -21.6%
[16]; measured here: cisplatin combination, at 0.5 µM
  inhibition: -32.8%
[16]; measured here: cisplatin combination, at 5 µM
  inhibition: -17.8%
[17]; at 0.5 µM
  inhibition: -24.2% (inactive)
[17]; cisplatin combination, at 0.5 µM
  inhibition: -30.1%
[17]; cisplatin combination, at 5 µM
  inhibition: -190%
[17]; measured here: BGB IC40 combination 0.05 uM, at 0.05 µM
  inhibition: -40%
[17]; single agent, at 5 µM
  inhibition: -16.6%
[18]; at 0.5 µM
  inhibition: -19.3% (inactive)
[18]; cisplatin combo, at 5 µM
  inhibition: -12.1%
[18]; measured here: BGB IC40 combination, at 0.05 µM
  inhibition: -3.95%
[18]; [23]
  inhibition: -13.9%
[18]; single agent, at 5 µM
  inhibition: 8.88%
[19]; at 0.5 µM
  inhibition: 9.43% (inactive)
[19]; [21]
  inhibition: 5.59%
[19]; [22]
  inhibition: 9.92%
[19]; single agent, at 0.05 µM
  inhibition: -39.6%
[19]; single agent, at 5 µM
  inhibition: -10.3%
